A selection: hits, their analogues and other compounds. The true share with any hit is near 3.4%.
GPR151 ag: activators of human GPR151, primary screen, cell-based, PathHunter beta-arrestin, luminescence | PathHunter beta-arrestin GPR151 cells | activation, % at 11.2 µM | actives 1% (n = 650,000); in the data active means activation above about 4.9%;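 further: 0% = median of compound wells and 100% = cells with positive control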
FBW7 activator: FBW7 E3 ligase activators, primary screen, biochemical, AlphaScreen, human; F-box/WD repeat-containing protein 7 (Homo sapiens), Q969H0; AlphaScreen FBW7–phospho-cyclin E peptide binding, activator screen; normalized activity (activation), % at 26.1 µM; actives 0.13% (n = 650,000); in the data active means normalized activity above about 1.9%;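 further: purified mutant Fbw7 with reduced substrate affinity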
Target sequence (Q969H0 whole entry, looked up): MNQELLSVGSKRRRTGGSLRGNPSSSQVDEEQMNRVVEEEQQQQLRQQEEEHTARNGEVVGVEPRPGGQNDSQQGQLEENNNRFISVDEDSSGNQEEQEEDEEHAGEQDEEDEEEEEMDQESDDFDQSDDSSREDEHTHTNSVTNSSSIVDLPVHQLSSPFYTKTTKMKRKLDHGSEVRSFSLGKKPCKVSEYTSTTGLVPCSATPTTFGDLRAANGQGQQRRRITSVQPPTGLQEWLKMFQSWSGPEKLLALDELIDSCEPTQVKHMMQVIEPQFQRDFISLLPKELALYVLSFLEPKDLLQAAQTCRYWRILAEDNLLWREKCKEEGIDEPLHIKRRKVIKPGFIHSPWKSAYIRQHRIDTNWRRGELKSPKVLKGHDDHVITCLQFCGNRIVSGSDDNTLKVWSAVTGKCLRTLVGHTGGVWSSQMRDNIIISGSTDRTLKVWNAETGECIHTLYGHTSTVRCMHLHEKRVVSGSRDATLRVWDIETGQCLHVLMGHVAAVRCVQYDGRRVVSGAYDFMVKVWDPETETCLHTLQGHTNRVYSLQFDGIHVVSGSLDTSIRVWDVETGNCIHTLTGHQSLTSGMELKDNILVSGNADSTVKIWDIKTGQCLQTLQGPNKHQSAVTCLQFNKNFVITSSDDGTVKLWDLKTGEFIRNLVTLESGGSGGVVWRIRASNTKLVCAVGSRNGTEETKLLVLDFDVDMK
TEAD-YAP inh: TEAD-YAP interaction inhibition, primary screen, TEAD-YAP interaction inhibitor project, luminescence, HEK-TIYL cells | TEAD-Gal4/YAP UAS-luciferase luminescence | inhibition, % at 9.12 µM | actives 1.4% (n = 640,000) | AID 1259422, 2018; in the data active means inhibition above about 32%;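 further: 0% = median of test compound wells and 100% = reference inhibitor wells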
MITF primary: MITF inhibitors, primary screen, biochemical, AlphaScreen, human; actives 0.91% (n = 650,000); inhibition, % at 2.6 µM; AlphaScreen MITF homodimerization, bead proximity signal; AID 1259374, 2018; in the data active means inhibition above about 50%;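 further: 0% = vehicle wells with protein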
Active calls of the source: *; i = inactive; ! = a repeat was not active.

SMILES | GPR151 ag | FBW7 activator | TEAD-YAP inh | MITF primary
COc1cc(C2C=C(c3cccs3)Nc3ncnn32)cc(OC)c1OC (stereo not drawn) | -1 | 0 | 65* | 18
CCCCCCC1(O)C(C)C(c2ccc(N(C)C)cc2)NC(c2ccc(N(C)C)cc2)C1C (stereo not drawn) | 0 | -1 | -11 | 61*
COc1cc([N+](=O)[O-])ccc1N/C(N)=N/c1nc(C)cc(C)n1 | 0 | 0 | 57*! | -20
NC(=O)CSc1nnc(-c2ccccc2)n1CC1CCCO1 (stereo not drawn) | 0 | 0 | -4 | -7
O=C(CN1C(=O)C2C3C=CC(C3)C2C1=O)N1CCCCCC1 (stereo not drawn) | 0 | 0 | -4 | 5
CCOC(=O)C(C)(N)Cc1ccc(O)c(O)c1 (stereo not drawn) | 3 | 0 | 3 | 15
CC1=C(C(=O)OCCc2ccccc2)C(c2ccc(Cl)cc2Cl)C2=C(CC(C)(C)CC2=O)N1 (stereo not drawn) | 2 | 2.1* | -1 | 19
OCCCNc1ncnc2ccc(Br)cc12 | 0 | 0 | 21 | -1
CCCCNC1CCN(c2cccc(NC(=O)c3ccccc3OC)c2)CC1 | 3 | 0 | 41* | 29
O=c1[nH]c(N2CCCCC2)nc2c1CCN(CC1CCOC1)C2 (stereo not drawn) | 1 | 0 | 1 | 10
Cc1nc(N2C(=O)c3oc4ccc(F)cc4c(=O)c3C2c2ccc(F)cc2)sc1C (stereo not drawn) | 0 | 0 | -6 | -1
O=c1[nH]c2ccc(S(=O)(=O)NCCCO)cc2[nH]1 | 0 | 1.9* | 5 | 21
CCCCSc1nnc(-c2ccc3c(c2)OCO3)n1C | 0 | 2.1* | -71 | 13
CCCCC(=O)Nc1sc2c(c1C#N)CCN(C(C)=O)C2 | 0 | 0 | 43* | 7
C/C(CC(=O)Nc1ccc(F)cc1F)=N\NC(=O)c1ccc(O)cc1 | -1 | 2.1* | -17 | 16
c1ccc(CNc2ncnc3sccc23)nc1 | -1 | 0 | -5 | 9
CCCCCOC(=O)COc1ccc2c(=O)c(-c3ccccc3OC)c(C(F)(F)F)oc2c1 | 0 | 1 | 5 | 17
O=C(c1nc2sccn2c1CNCC(c1ccccn1)N1CCOCC1)N1CCCC1 (stereo not drawn) | 1 | 0 | 9 | 11
Cc1ccc(NC(=O)c2cc([N+](=O)[O-])ccc2N(CCO)CCO)cc1Cl | -1 | 0 | -58 | 9
CC1=C(C(=O)N2CCN(C(=O)c3ccco3)CC2)C2(CCC(C)CC2)OC1=O (stereo not drawn) | 2 | 0 | 6 | -14
Cc1ccc(-c2ccc(-c3nnc(N)o3)s2)s1 | -4 | 2.3* | -24 | -3
COc1cc(C2C=C(c3ccc(Cl)cc3)Nc3ncnn32)cc(OC)c1OC (stereo not drawn) | -1 | 0 | 64* | 12
O=C(Nc1cccc(O)c1)c1cc(-c2ccco2)nc2ccccc12 | 0 | 0 | 4 | 36
CCN1/C(=C/c2ccc3ccc(C)cc3[n+]2CC)Sc2cc(C)c(C)cc21 | 2 | -1 | 89* | 24
COc1ccc(C=O)cc1OS(=O)(=O)c1ccc(Cl)cc1 | -1 | 0 | 25 | 4
SMILES | GPR151 ag | FBW7 activator | TEAD-YAP inh | MITF primary
CN(C)C1(CNC(=O)c2ccc(S(=O)(=O)N3CCCCCC3)cc2)CCCCC1 | -3 | 0 | -8 | 14
c1cc(-n2cnc3c(Nc4ccc(N5CCOCC5)cc4)nc(Nc4ccc(N5CCOCC5)cc4)nc32)cs1 | -2 | 0 | 35* | 14
CCOc1cc(C2C(C#N)=C(N)OC3=C2C(=O)CCC3)ccc1O (stereo not drawn) | 1 | 0 | 4 | 8
NC(=O)c1ccccc1N=Cc1ccc(Br)s1 | 3 | 0 | 8 | 14
CC(C)OC(=O)CN1CCN(C2CCCCC2)CC1 | 0 | 0 | 14 | 10
CCN(CC)c1ccc2c(C)c(Cl)c(=O)oc2c1 | -1 | 5.8* | -5 | -26
CCCCOc1c(Br)cc(C2NC(=O)NC(C)=C2C(=O)OC)cc1OC (stereo not drawn) | 1 | 0 | 35* | 9
CCOC(=O)c1[nH]c2c(c1C)C(=O)CC(c1ccc(OCC)c(OC)c1)C2 (stereo not drawn) | 0 | 0 | 6 | -9
CC(C)n1cc(-c2ccc3ccccc3n2)cn1 | -9 | 0 | 82* | 0
CC(=O)c1c(C)[nH]c(C(=O)N2CCN(c3ccc(F)cc3)CC2)c1C | 0 | 0 | -3 | -1
CCOc1ccc(-c2cc(C(=O)N/N=C(\C)c3ccc(OC)cc3)[nH]n2)cc1 | 0 | 0 | 44* | 7
O=C(NCc1ccco1)/C(=C/c1ccc(Cl)cc1)NC(=O)c1ccccc1 | 0 | 0 | 5 | 3
O=C(Cn1nnc(-c2ccccc2)n1)N/N=C/c1ccccc1C(F)(F)F | 1 | 0 | 0 | 12
CCn1c2ccccc2c2cc(CN3CCCN(C)CC3)ccc21 | 0 | 0 | -7 | 40
CCN1/C(=C/c2ccc3cc(C)ccc3[n+]2CC)Sc2cc(NC(C)=O)ccc21 | 0 | 0 | 10 | 20
OC1CCC(Nc2nccc(NCc3ccccc3)n2)CC1 (stereo not drawn) | -1 | 0 | 11 | 6
CC1=NOC(=O)/C1=C\c1cc(Br)c(O)c(Br)c1 | -1 | 0 | 3 | 68*
COc1ccc(S(=O)(=O)Nc2ccc(C)cn2)cc1 | -2 | 2.5* | -9 | 11
Cn1c(COc2ccc(Cl)cc2)nnc1SCC(=O)NC(C)(C)C | -1 | 0 | -2 | -2
c1cncc(Nc2nc(NCc3nc4ccccc4[nH]3)c3ncn(C4CCCCC4)c3n2)c1 | -1 | 0 | 70* | 2
CNC(=O)c1ccccc1Nc1cc(Nc2ccc(-c3cncnc3)cc2)ncc1C(F)(F)F | 1 | 0 | 32* | 8
CCOC(=O)c1c(C)oc2c(Cl)cc(NS(=O)(=O)c3ccc(OCC)cc3)cc12 | 1 | 0 | 56* | 0
CC(=O)c1ccc(N2CCN(Cc3ccc(C)s3)CC2)cc1 | 1 | 0 | -1 | 36
COC(=O)c1ccccc1NC(=O)CCOc1ccc(OC)cc1 | -1 | 0 | 33* | -2
CC(=O)c1cccc(NC(=O)N2CCN(C/C=C/c3ccccc3)CC2)c1 | 0 | 0 | 2 | -4
SMILES | GPR151 ag | FBW7 activator | TEAD-YAP inh | MITF primary
CCOC(=O)c1ccc(NC(=O)c2ccc(Br)c(S(=O)(=O)N3CCCCC3)c2)cc1 | 1 | 0 | 49* | -6
CN1CCN(C(=O)c2ccc(NC(=O)Cn3nc(-c4ccccc4F)ccc3=O)cc2)CC1 | -1 | 0 | 3 | 16
O=C(N/N=C/c1ccc(O)c(O)c1)N/N=C/c1ccc(O)c(O)c1 | 0 | 0 | -3 | 95*
COc1ccc(C(=O)NCC(c2cccs2)S(=O)(=O)c2ccc(F)cc2)cc1 (stereo not drawn) | -1 | 1 | 6 | 22
Cc1cc2c(N3CCN(Cc4ccc5c(c4)OCO5)CC3)ncnc2s1 | 1 | 0 | 45* | 17
O=C(c1ccc(-c2nnc(-c3ccccc3)o2)cc1)N1CCCCC1 | -10 | 0 | 51* | -4
CCOCCCNC(=O)c1ccc(Cl)c(Cl)c1 | 0 | 0 | -2 | 2
c1ccc(OCCSc2nnc3sc4ccccc4n23)cc1 | -5 | 0 | 71* | -9

Bioassay records deposited in PubChem BioAssay by The Scripps Research Institute Molecular Screening Center.
